# Screens deposited in PubChem BioAssay by National Center for Advancing Translational Sciences (NCATS).
# An excerpt weighted towards active compounds, which were near 3.7% of everything screened.
# Nrf2 inh: inhibitors of Nrf2 signaling; A549 ARE-Fluc reporter, luciferase luminescence, 18-24 h; 2.1% of 360,000 active; Potency, µM (series often up to 46 µM), for the others: top-dose activity change, negative = inhibition, hits mostly inhibitors; AID 504444; also: % is scaled to controls: 0 for no effect and ±100 for the full control effect; nearly all actives have a fitted effect of over 60% in size
#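 Quantitative HTS in A549 cells stably bearing an antioxidant response element-firefly luciferase construct. Inhibition of Nrf2-driven transcription was scored by luminescence after 18-24 h of compound exposure at 37 °C.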
# A549 tox: counter-screen for Nrf2 inhibitors: cytotoxicity in A549 cells | A549 ARE-Fluc cells, CellTiter-Fluor viability, 18-24 h | Potency, µM (series often up to 46 µM), inactives show top-dose activity change, negative = cytotoxicity, hits mostly inhibitors | 0.16% of 390,000 active | AID 504648; also: % is scaled to controls: 0 for no effect and ±100 for the full control effect
#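 A549 ARE_Fluc cells in 5% FBS OPTI-MEM were exposed to compounds in concentration-response for 18-24 h at 37 deg C. Viability was read by CellTiter-Fluor fluorescence (Ex 405/Em 525) after 30 min, before the luciferase read.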
# Nrf2 activator: Nrf2 pathway activation; AREc32 ARE-luciferase reporter (MCF7-derived line), luminescence, 24 h; Potency, µM (doses to about 46.1 µM), for the others: top-dose activation, most hits filed as activators; 0.31% of 410,000 active; AID 624171; also: % of control where 0% means no effect; nearly all actives have a fitted effect of over 65% in size
#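 Reporter line AREc32 (ARE-Fluc), seeded overnight in OPTI-MEM with 5% FBS; compound pin-transferred, 24 hr at 37 deg C, 5% CO2; luminescent read-out.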
# ELG1 repair inh: blocks ELG1-dependent DNA repair in HEK293T cells. HEK293T ELG1-luciferase reporter, luminescence, 16 h; DNA damage induced by 5-fluorouridine. Potency, µM (highest dose often 46.1 µM), for the others: at the highest dose activity change, negative = inhibition, most hits filed as inhibitors. 2.3% of 330,000 active. AID 504467; also: % is scaled to controls: 0 for no effect and ±100 for the full control effect; nearly all actives have a fitted effect of over 55% in size
#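 Luminescence from the luciferase reporter, measured 30 min after ONE-Glo reagent at room temperature, was the read-out. Beforehand, 2,000 cells per well were exposed for 16 hr at 37 °C to 5-fluorouridine together with compound or vehicle.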
# * marks the source's active call; other numbers are inactive results; ? = inconclusive; . = no result given; [ ] = remark or other dose. Calls follow the shape of the dose curve; as a rule, active = well fitted curve in the direction sought with a large enough effect; inconclusive = small, poorly fitted or top-dose-only effect, or another doubt; inactive = no such curve, though single readings can be large; an effect the other way counts as inactive or inconclusive. Potency is read from the fitted curve at half-maximal effect.
SMILES,Nrf2 inh,A549 tox,Nrf2 activator,ELG1 repair inh
CCOc1ccc(-c2cc(C(=O)NCCc3ccc(C)cc3)c3ccccc3n2)cc1,.,-1%,0%,.
COc1ccc(S(=O)(=O)c2cc3cc(C(C)(C)C)cc(O)c3oc2=O)cc1,?,3%,16µM*,.
COc1ccc(-c2nnn(CC(=O)N3CCN(c4ccccc4OC)CC3)n2)cc1,-2%,-1%,0%,23µM*
CCOC(=O)N1CCN(C(=O)c2ccc3c(c2)N(Cc2cccc(Cl)c2)C(=O)c2ccccc2S3=O)CC1 (stereo not drawn),21µM*,?,0%,?
CCOC(=O)c1cnc(-n2cc(C)cn2)nc1Nc1ccccc1OC,-12%,2%,3%,5.2µM*
CCOc1ccccc1NC(=O)N1CCCN(c2ncccc2C#N)CC1,4%,1%,0%,?
CCc1ccc2oc(-c3cc(N=Cc4cccc(OC)c4O)ccc3O)nc2c1,?,-11%,10µM*,?
CCOc1ccc2ncc(S(=O)(=O)c3ccc(C)cc3)c(N3CCC4(CC3)OCCO4)c2c1,?,-1%,4%,18µM*
O=C(COc1ccc(Br)cc1)NCCCNC(=O)c1cccnc1,?,21%,0%,1%
COc1ccc(CNC(=O)Cn2c(=O)nc(-c3ccccc3)c3cc(Cl)ccc32)cc1OC,.,?,0%,.
COc1cc(CNc2ccc(N3CCOCC3)cc2)ccc1OCC(=O)NC(C)(C)C,16µM*,-2%,3%,?
CC(Sc1nn(-c2ccc(F)cc2)c(=S)s1)C(=O)c1c(N)n(C)c(=O)n(C)c1=O (stereo not drawn),?,-5%,3%,3%
CCC(CO)Oc1cc(NCc2ccccc2F)c2ncn(C(C)C)c2c1 (stereo not drawn),-24%,-9%,-4%,?
CCOC(=O)c1[nH]c2ccc(OC)cc2c1NC(=O)c1cccc(OC)c1,3%,8%,2%,13µM*
CCOc1ccc(NC(=O)c2ccc(OC)cc2)cc1,?,0%,2%,?
CCOC(=O)N1CCN(CC(=O)Nc2c(C(=O)OC)[nH]c3cc(C)ccc23)CC1,-13%,-11%,6%,-19%
COc1ccc2cc(C#N)c(N3CCN(C(=O)c4ccccc4C)CC3)nc2c1,-26%,-13%,0%[9.22 µM],13µM*
CC1(C(=O)NS(=O)(=O)C2CC2)CCCN(C(=O)c2cccc(OC(F)(F)F)c2)C1 (stereo not drawn),.,.,0%[9.22 µM],.
O=C(CSc1n[nH]c(-c2ccc(S(=O)(=O)NC3CCCCC3)cc2)n1)N1CCCC1,16µM*,-13%,0%,0%
CC(C)N(Cc1nccn1C)C(=O)c1cc(COc2ccc3ncccc3c2)on1,13µM*,-12%,0%,-13%
CCCOc1ccc(CN(C(=O)Cc2coc3ccc(CC)cc23)C2CCS(=O)(=O)C2)cc1 (stereo not drawn),?,-19%,1%,.
COc1ccc2c(C=O)c[nH]c2c1,6%,8%,4%,-5%
Cc1ccccc1C(=O)N1CCN(c2ccc(NC(=O)Cc3ccccc3)cc2)CC1,-12%,0%,0%,18µM*
CCN(C[C@H]1N[C@@](CC)(C(=O)OC)[C@H]2C(=O)N(Cc3ccccc3)C(=O)[C@@H]12)C(=O)c1ccc(F)cc1,7%,-4%,-1%,16µM*
CCOc1cc(/C=N/NC(=O)c2ccccc2OCc2ccc(F)cc2)ccc1O,6%,0%,-1%,5.8µM*
SMILES,Nrf2 inh,A549 tox,Nrf2 activator,ELG1 repair inh
C(=N\n1c2ccccc2c2ccccc21)/c1ccccc1,-4%,14%,22%,5%
O=C(/C=C/Nc1ccc(S(=O)(=O)Nc2ncccn2)cc1)c1cccs1,7%,-8%,2%,0%
CSc1nc2nccc(-c3ccc(Oc4ccccc4)cc3)n2n1,18µM*,2%,0%,?
Cc1cccc(NC(=O)CN2C(=O)C(c3ccc(F)cc3)=NC23CCCCCC3)c1,-24%,-18%,0%,.
COc1cc(NC(=O)CSCc2ccc(Cl)cc2)c(C(=O)O)cc1OC,-17%,-12%,-1%,-2%
CCOC(=O)c1ccc(N2C(=O)c3n[nH]c(C)c3C2c2ccc(OCC)cc2)cc1 (stereo not drawn),?,-15%,-4%,.
O=C(NCCc1ccc(F)cc1)C(=O)NCC(c1ccc2c(c1)OCO2)N1CCOCC1 (stereo not drawn),.,-4%,0%,.
C/C=C/c1ccc(OCC(=O)Nc2ccc(OC)c(OC)c2)c(OC)c1,?,1%,-1%,16µM*
CCCCNc1c(-c2ccc(-c3ccc(C(C)=O)cc3)c(OC)c2)nc2cnccn12,?,10%,-5%,9.2µM*
O=C(O)c1cc(O)c2c(c1)[C@H]([C@H]1c3cc(C(=O)O)cc(O)c3C(=O)c3c(O[C@@H]4O[C@H](CO)[C@@H](O)[C@H](O)[C@H]4O)cccc31)c1cccc(OC3O[C@H](CO)[C@@H](O)[C@H](O)[C@H]3O)c1C2=O (stereo partly drawn),?,16µM*,-1%,?
Cc1ccc(OCCC(=O)N2CCN(c3ccc(O)cc3)CC2)cc1,-1%,-1%,2%,7.3µM*
COc1cc2c(cc1OC)C(c1ccc(-c3cc(Cl)ccc3Cl)o1)=NCC2,16µM*,?,-1%,?
Cc1ccc2oc(C(=O)Nc3c(C(=O)c4ccc(C)c(F)c4)oc4ccccc34)cc(=O)c2c1,-4%,3%,1%,.
CN(C1CCCCC1)S(=O)(=O)c1cc2c(cc1Cl)NC(=O)CO2,-13%,-3%,0%,4%
CCCN(C(=O)CSc1nnc(-c2ccoc2C)n1N)C1CCS(=O)(=O)C1 (stereo not drawn),0%,-4%,-1%,0.65µM*
Cc1cc(C)cc(NC(=O)CN(c2cc(C(F)(F)F)ccc2Cl)S(=O)(=O)c2ccccc2)c1,-4%,-5%,0%,.
O=C(CSc1nc2c([nH]c3ccccc32)c(=O)n1-c1ccc(Cl)cc1)NCc1ccccc1,.,-7%,-1%,.
COc1cc(NC(=O)c2cc3cccc(OC)c3o2)cc(C(=O)Nc2cccc(C(F)(F)F)c2)c1,?,-3%,4%,12µM*
Cc1cc(C)cc(C(=O)NCC(=O)OCC(=O)NC2CC2)c1,-2%,-6%,0%,?
CC(Cc1cccs1)NC(=S)Nc1ccc(Cl)cc1 (stereo not drawn),18µM*,-16%,0%,2%
CC(=O)c1c(C)[nH]c(C(=O)OCC(=O)N2CCc3ccccc3C2)c1C,?,-2%,4%,?
Cc1ccc(-n2ncc3c(N4CCN(C)CC4)ncnc32)cc1Cl,.,5%,5%,.
O=C1CN(C(=O)c2ccccc2[N+](=O)[O-])C(c2ccccc2)c2cc(Br)ccc2N1 (stereo not drawn),-26%,-6%,0%,18µM*
CC1CCN(Cc2c(C(=O)N/N=C/c3ccc(OC(C)C)cc3)nnn2-c2nonc2N)CC1,23µM*,?,4%,-14%
CC(=O)N1CCc2cc(S(=O)(=O)NCCC(=O)NC3CCCc4ccccc43)ccc21 (stereo not drawn),-18%,-2%,2%,13µM*
COC(=O)c1ccc(C(NC(=O)OCc2ccccc2)/C(F)=C/[C@@H](C)C(=O)NCc2ccc(OC)c(OC)c2)cc1 (stereo partly drawn),?,-8%,8%,18µM*
CCCOc1ccc(CCCN=C(N)N)cc1Cl,?,-6%,2%,13µM*
